Common to all, as to assay: NCI-60 one-dose screen, 48 h (100 = growth as untreated, 0 = no growth, -100 = all killed)
One assay relates to HCT-15 colon. Particulars: 10 µM unless noted.
The test system of the next assay is HT29 colon. The note with it: 10 µM unless noted.
The next assay relates to SNB-75 CNS. The note with it: 10 µM unless noted.
A further assay deals with SNB-19 CNS. Particulars: 10 µM unless noted.
Another assay concerns U251 CNS. The note with it: 10 µM unless noted.
The subject of a further assay is PC-3 prostate. Particulars: 10 µM unless noted.
A further assay deals with SK-MEL-5 melanoma. The note with it: 10 µM unless noted.
The next assay deals with UACC-62 melanoma. The note with it: 10 µM unless noted.
A further assay has as its system LOX IMVI melanoma. Particulars: 10 µM unless noted.
The subject of the next assay is SK-MEL-28 melanoma. Particulars: 10 µM unless noted.
The next assay relates to SK-MEL-2 melanoma. The note with it: 10 µM unless noted.
In a further assay the test system is EKVX NSCLC. The note with it: 10 µM.
The next assay relates to UO-31 renal. Particulars: 10 µM unless noted.
A further assay has as its system TK-10 renal. The note with it: 10 µM unless noted.
Another assay relates to ACHN renal. Particulars: 10 µM unless noted.
A further assay concerns CAKI-1 renal. Particulars: 10 µM unless noted.
The subject of a further assay is A498 renal. The note with it: 10 µM unless noted.
Another assay relates to CCRF-CEM leukemia. The note with it: 10 µM.
The next assay relates to MOLT-4 leukemia. The note with it: 10 µM unless noted.
The next assay concerns SN12C renal. The note with it: 10 µM unless noted.

Consider 8 compounds from PubChem BioAssay (NCI).

The panel holds about 83,000 compounds, 20% with a hit somewhere; the sample as a whole holds those more often.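 In brief: 96-well plates, 48 h treatment, single concentration, percent growth endpoint.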 Values without a mark were called inactive. Activity calls are given as the source filed them. How the source made its calls: active means growth percent below 10; inactive means the rest.

With `COC(=O)C1CC(=O)N(C(=O)Nc2ccc(Cl)cc2Cl)C1` (stereo unspecified), the growth in the assay on HCT-15 colon is 99%; with HT29 colon it was 101%; with SNB-75 CNS it was 98.7%; with SNB-19 CNS, 102%; in the assay with U251 CNS it was 97.3%; with PC-3 prostate it was 95.2%. Moreover, the growth was 108% with SK-MEL-5 melanoma; 97.2% with UACC-62 melanoma; 96.8% in the assay with LOX IMVI melanoma; 112% in the assay on SK-MEL-28 melanoma; 108% in the assay on SK-MEL-2 melanoma; 96.5% with EKVX NSCLC. The growth with UO-31 renal is 84.1%; with TK-10 renal it was 112%; in the assay with ACHN renal, 99.9%; in the assay on CAKI-1 renal it was 95.6%; with A498 renal it was 115%; in the assay with CCRF-CEM leukemia, 103%. In addition, the growth in the assay on MOLT-4 leukemia is 95%.

Regarding `COc1ccc(-c2nc(N)n(C(=S)Nc3ccccc3)n2)cc1`, the growth is 102% with HCT-15 colon; 99.4% in the assay on HT29 colon; 70% in the assay on SNB-75 CNS; 99.5% in the assay with SNB-19 CNS; 103% with U251 CNS; 92.3% in the assay on PC-3 prostate. For the same compound, the growth was 94% with SK-MEL-5 melanoma; 98% in the assay on UACC-62 melanoma; 94.3% in the assay on LOX IMVI melanoma; 116% in the assay with SK-MEL-28 melanoma; 101% with SK-MEL-2 melanoma; 96.3% with EKVX NSCLC. The growth in the assay with SN12C renal is 100%; in the assay on UO-31 renal, 74.2%; in the assay with TK-10 renal it was 113%; in the assay on ACHN renal, 97.9%; in the assay with CCRF-CEM leukemia it was 98.7%; in the assay with MOLT-4 leukemia it was 98.5%.

Consider `CCCCN(CCCC)CCCNc1c2c(nc3ccc(Cl)cc13)CCCC2`, for which the growth in the assay on HCT-15 colon is 74.2%; with HT29 colon, 45.7%; in the assay on SNB-75 CNS, 88.4%; in the assay with SNB-19 CNS, 102%; with U251 CNS, 101%; in the assay on PC-3 prostate it was 95.5%. Also, the growth with SK-MEL-5 melanoma is 106%; in the assay on UACC-62 melanoma, 108%; with LOX IMVI melanoma, 90.4%; in the assay on SK-MEL-28 melanoma, 108%; in the assay with SK-MEL-2 melanoma, 101%; in the assay on EKVX NSCLC, 95.5%. Further, the growth is 93.2% in the assay with SN12C renal; 72.7% with UO-31 renal; 86.3% in the assay on TK-10 renal; 102% in the assay with ACHN renal; 98.1% with CCRF-CEM leukemia; 94.9% in the assay on MOLT-4 leukemia.

On to `COc1ccc(-c2nc(SCC(C)C)nc(Nc3ccc(C(=O)O)cc3)c2C#N)cc1`, for which the growth with HCT-15 colon is 33%; in the assay with HT29 colon it was 94.7%; in the assay on SNB-75 CNS, 88.6%; in the assay on SNB-19 CNS it was 98.1%; in the assay on U251 CNS, 94.8%; in the assay on PC-3 prostate it was 82.3%. For the same compound, the growth in the assay on SK-MEL-5 melanoma was 63.3%; in the assay with UACC-62 melanoma, 99.3%; with LOX IMVI melanoma, 88%; with SK-MEL-28 melanoma, 25.5%; in the assay with SK-MEL-2 melanoma it was 57.9%; in the assay on EKVX NSCLC, 90.7%. For the same compound, the growth is 102% with SN12C renal; 92.9% in the assay with UO-31 renal; 88.5% in the assay with TK-10 renal; 89.5% with ACHN renal; 89.2% in the assay on CCRF-CEM leukemia; 82.7% in the assay with MOLT-4 leukemia.

Regarding `CCC(C)(C)c1ccc(OCCCCCCN2CCNCC2)cc1`, the growth in the assay on HCT-15 colon is -36.1% (active); in the assay on HT29 colon, 8.87% (active); in the assay with SNB-75 CNS it was 60.5%; with SNB-19 CNS it was 68.6%; in the assay with U251 CNS, 18.8%; in the assay on PC-3 prostate it was 64.3%. In addition, the growth in the assay on SK-MEL-5 melanoma was 34.2%; in the assay with UACC-62 melanoma, 85.6%; with LOX IMVI melanoma it was -47.1% (active); in the assay with SK-MEL-28 melanoma, 74.2%; in the assay on SK-MEL-2 melanoma, 96.9%; in the assay with EKVX NSCLC it was 115%. Besides, the growth with UO-31 renal is 63.5%; with TK-10 renal, 90.4%; with ACHN renal, 42.6%; in the assay on CAKI-1 renal it was 70%; with A498 renal, 71.2%; in the assay with CCRF-CEM leukemia it was 4.24% (active). Further, the growth in the assay with MOLT-4 leukemia is 10.4%.

For the compound `C[C@@H](c1ccc2c(c1)[nH]c1ccc(Cl)cc12)c1nc2ccccc2[nH]1`, the growth in the assay on HCT-15 colon is 96%; in the assay on HT29 colon, 98%; in the assay with SNB-75 CNS, 62.4%; in the assay with SNB-19 CNS it was 92%; with U251 CNS, 98.4%; in the assay with PC-3 prostate, 91.3%. For the same compound, the growth was 95.3% in the assay on SK-MEL-5 melanoma; 85.9% with UACC-62 melanoma; 88.2% in the assay with LOX IMVI melanoma; 112% in the assay on SK-MEL-28 melanoma; 108% with SK-MEL-2 melanoma; 92.6% in the assay on EKVX NSCLC. For the same compound, the growth in the assay with SN12C renal is 89.6%; with UO-31 renal, 56.6%; in the assay on TK-10 renal it was 136%; with ACHN renal it was 96.5%; in the assay on MOLT-4 leukemia it was 92.4%.

For `COc1cc(-c2c3c(cn2CCN2CCCCC2)-c2oncc2CC3)cc(OC)c1OC`, the growth is 98.3% with HCT-15 colon; 84% in the assay on HT29 colon; 81.4% with SNB-75 CNS; 99.8% in the assay on SNB-19 CNS; 101% in the assay on U251 CNS; 89.7% with PC-3 prostate. Besides, the growth in the assay on SK-MEL-5 melanoma is 98.3%; with UACC-62 melanoma, 90.4%; with LOX IMVI melanoma, 97.7%; in the assay on SK-MEL-28 melanoma, 100%; with SK-MEL-2 melanoma it was 106%; with EKVX NSCLC, 102%. For the same compound, the growth with UO-31 renal is 80.2%; in the assay with TK-10 renal it was 100%; with ACHN renal, 89.7%; in the assay on CAKI-1 renal, 87%; in the assay on A498 renal, 90.9%; in the assay with CCRF-CEM leukemia, 103%. In the assay on MOLT-4 leukemia, the growth was 100%.

As to `CCCNC(=O)Oc1ccc(/C(=C(/CC)Cc2ccccc2)c2ccc(OCCN(CC)CC)cc2)cc1`, the growth in the assay with HCT-15 colon was 7.99% (active); in the assay on HT29 colon, -14.8% (active); in the assay on SNB-75 CNS, 63.6%; with SNB-19 CNS it was 87.7%; in the assay on U251 CNS, 45.1%; in the assay with PC-3 prostate, 60.8%. Moreover, the growth is 39.8% in the assay on SK-MEL-5 melanoma; 91.7% in the assay with UACC-62 melanoma; 63.9% in the assay on LOX IMVI melanoma; 92.9% in the assay with SK-MEL-28 melanoma; 101% in the assay on SK-MEL-2 melanoma; 79.3% with EKVX NSCLC. The growth was 78.6% in the assay on SN12C renal; 51.5% in the assay on UO-31 renal; 85.8% in the assay on TK-10 renal; 90.1% in the assay with ACHN renal; 57.7% with CCRF-CEM leukemia; 46.9% in the assay on MOLT-4 leukemia.
